Data: the supplement of paper PMC11732987, “Enantioselective OTUD7B fragment discovery through chemoproteomics screening and high-throughput optimisation” (Communications Chemistry, 2025)

Key:
Assay in all cases: log2 ratio of Biotin-Ahx-Ub-VS probe labelling (fragment/DMSO); higher = less target engagement (more negative = stronger competition), active = hit call of the paper (q ≤ 0.05, log2 ratio ≤ -1)
Conditions in all cases: compound concentration: 200 uM; treatment time: 3 h
[1] = biological target: USP34 (UniProt Q70CQ2)
Chain of USP34 (Q70CQ2 whole entry, the tested form may be a part): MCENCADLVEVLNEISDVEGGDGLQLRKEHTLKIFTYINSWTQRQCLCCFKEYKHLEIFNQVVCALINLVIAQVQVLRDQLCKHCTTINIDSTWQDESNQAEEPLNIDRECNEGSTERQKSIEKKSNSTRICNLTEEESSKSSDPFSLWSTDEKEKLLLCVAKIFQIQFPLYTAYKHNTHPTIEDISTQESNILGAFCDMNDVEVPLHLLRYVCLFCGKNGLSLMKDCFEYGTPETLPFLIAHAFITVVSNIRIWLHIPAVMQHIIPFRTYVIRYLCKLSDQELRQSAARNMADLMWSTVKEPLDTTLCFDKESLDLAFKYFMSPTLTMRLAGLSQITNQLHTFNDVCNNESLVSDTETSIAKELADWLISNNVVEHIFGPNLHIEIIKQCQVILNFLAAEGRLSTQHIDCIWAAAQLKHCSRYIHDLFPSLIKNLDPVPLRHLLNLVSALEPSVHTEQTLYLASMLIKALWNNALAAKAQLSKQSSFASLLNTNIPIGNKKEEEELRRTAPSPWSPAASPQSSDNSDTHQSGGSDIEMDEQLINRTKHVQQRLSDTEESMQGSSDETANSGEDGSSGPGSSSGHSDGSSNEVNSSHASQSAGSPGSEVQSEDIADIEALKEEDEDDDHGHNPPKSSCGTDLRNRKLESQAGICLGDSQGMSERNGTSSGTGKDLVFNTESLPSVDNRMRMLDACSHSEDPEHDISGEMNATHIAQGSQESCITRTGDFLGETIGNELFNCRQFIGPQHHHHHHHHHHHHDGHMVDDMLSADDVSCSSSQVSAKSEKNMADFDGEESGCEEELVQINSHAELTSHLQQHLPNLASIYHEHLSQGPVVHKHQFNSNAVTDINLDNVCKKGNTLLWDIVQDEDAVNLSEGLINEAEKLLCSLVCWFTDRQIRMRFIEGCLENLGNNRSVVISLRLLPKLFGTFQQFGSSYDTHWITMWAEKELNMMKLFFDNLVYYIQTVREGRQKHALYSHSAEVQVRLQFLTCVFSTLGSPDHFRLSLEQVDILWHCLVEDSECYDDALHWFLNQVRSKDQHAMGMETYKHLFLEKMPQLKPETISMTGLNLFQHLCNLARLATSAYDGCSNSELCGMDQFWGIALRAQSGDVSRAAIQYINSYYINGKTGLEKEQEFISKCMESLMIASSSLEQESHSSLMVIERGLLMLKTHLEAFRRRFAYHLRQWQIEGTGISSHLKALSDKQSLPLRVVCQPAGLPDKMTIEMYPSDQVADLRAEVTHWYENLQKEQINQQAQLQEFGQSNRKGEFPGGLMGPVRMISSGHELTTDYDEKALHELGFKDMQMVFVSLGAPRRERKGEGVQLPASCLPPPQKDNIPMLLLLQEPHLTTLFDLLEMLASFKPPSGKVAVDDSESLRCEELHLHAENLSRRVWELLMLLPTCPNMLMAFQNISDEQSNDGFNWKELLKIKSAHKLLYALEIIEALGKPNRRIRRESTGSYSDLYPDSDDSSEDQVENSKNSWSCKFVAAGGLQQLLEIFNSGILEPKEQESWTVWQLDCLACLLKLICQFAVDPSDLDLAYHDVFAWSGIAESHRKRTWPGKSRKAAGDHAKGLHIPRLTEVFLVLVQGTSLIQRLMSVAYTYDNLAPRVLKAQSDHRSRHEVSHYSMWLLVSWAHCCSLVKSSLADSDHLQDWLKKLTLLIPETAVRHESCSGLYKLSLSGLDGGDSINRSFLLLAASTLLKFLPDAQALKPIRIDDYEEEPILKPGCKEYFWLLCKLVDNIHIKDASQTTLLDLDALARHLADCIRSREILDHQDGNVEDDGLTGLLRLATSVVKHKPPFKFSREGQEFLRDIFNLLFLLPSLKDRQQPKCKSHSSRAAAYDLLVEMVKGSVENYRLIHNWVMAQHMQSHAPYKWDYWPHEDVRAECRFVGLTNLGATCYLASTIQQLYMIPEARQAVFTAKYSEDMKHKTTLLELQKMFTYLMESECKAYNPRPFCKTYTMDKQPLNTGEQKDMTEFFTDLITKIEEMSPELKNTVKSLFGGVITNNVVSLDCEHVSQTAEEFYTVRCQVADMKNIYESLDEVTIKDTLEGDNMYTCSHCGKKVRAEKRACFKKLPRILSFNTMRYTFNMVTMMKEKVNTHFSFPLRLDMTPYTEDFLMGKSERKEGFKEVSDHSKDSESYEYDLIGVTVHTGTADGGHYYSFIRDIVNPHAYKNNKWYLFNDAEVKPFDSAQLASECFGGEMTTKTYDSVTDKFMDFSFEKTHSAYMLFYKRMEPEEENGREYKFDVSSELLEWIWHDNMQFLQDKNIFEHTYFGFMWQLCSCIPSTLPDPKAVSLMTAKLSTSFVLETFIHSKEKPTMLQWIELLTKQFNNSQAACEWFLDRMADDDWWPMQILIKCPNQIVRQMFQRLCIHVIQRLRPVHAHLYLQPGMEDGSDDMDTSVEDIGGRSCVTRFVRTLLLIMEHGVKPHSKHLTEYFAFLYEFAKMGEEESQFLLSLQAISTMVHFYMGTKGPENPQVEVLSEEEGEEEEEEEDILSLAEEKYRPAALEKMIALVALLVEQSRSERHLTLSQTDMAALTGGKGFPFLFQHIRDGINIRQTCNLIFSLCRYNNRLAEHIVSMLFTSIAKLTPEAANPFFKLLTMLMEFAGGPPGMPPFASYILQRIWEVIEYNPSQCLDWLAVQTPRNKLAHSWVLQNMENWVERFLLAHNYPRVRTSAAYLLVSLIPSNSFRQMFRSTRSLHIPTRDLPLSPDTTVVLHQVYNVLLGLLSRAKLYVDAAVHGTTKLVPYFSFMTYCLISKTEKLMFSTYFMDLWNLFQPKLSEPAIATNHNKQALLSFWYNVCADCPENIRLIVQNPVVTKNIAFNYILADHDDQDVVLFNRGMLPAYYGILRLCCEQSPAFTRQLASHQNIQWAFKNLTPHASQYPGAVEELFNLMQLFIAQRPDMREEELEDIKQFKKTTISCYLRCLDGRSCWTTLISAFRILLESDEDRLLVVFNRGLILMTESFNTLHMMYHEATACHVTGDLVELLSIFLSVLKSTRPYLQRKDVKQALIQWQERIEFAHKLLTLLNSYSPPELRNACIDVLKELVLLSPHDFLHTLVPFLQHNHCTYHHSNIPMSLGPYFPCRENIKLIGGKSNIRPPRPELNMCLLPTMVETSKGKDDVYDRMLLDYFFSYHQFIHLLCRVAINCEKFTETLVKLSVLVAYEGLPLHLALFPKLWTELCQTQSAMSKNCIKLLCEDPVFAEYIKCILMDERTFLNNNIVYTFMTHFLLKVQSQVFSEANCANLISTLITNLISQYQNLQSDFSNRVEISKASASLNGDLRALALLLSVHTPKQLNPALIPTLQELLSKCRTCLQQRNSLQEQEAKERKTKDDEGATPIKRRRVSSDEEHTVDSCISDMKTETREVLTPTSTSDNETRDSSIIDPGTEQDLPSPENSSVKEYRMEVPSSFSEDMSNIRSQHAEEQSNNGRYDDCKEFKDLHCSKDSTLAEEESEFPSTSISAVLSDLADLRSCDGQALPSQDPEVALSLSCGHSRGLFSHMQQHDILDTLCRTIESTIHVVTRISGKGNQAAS
Outline: (§1)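 The table lists average log2 ratios of fragment over vehicle, from an unpaired t-test on global-median-normalised Spectronaut label-free quantities. Proteins with ≥2 unique peptides were used. Samples were HEK293T lysate (495 µg) treated in triplicate with fragment at 200 µM or vehicle for 3 h, then with Biotin-Ahx-Ub-VS (0.5 µM final) for 1 h, with labelled DUBs NeutrAvidin-enriched and run by diaPASEF LC-MS/MS.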

[2] = biological target: T1, USP36 (UniProt Q9P275)
T1 sequence (whole entry): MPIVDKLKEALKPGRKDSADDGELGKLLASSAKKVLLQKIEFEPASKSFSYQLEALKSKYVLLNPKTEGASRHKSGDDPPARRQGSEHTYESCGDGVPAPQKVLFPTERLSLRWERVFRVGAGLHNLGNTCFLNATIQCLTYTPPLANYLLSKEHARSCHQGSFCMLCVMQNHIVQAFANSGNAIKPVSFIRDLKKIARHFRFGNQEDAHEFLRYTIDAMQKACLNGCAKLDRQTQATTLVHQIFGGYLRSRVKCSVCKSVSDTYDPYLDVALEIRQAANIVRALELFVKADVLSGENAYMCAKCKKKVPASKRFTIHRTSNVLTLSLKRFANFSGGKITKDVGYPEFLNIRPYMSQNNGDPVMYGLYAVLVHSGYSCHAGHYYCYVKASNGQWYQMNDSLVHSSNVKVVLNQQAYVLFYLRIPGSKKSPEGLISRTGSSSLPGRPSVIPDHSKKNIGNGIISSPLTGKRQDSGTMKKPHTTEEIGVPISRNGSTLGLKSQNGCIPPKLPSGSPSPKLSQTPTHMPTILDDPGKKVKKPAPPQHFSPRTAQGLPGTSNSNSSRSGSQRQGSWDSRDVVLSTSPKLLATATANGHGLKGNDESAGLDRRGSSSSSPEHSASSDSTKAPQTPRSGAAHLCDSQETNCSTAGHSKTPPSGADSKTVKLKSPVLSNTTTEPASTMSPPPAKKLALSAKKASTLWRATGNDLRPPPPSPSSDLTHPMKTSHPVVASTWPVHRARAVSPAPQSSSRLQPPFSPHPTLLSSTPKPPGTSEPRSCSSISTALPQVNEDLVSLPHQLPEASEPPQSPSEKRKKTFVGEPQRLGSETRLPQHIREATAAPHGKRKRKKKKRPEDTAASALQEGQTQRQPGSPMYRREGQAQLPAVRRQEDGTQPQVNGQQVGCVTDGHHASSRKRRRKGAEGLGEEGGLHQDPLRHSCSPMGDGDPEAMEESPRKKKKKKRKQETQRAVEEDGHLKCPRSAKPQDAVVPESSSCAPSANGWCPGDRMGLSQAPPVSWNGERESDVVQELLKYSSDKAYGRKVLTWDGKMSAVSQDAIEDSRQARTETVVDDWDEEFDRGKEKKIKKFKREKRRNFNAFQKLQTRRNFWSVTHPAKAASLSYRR
Outline: as §1

[3] = biological target: T2, USP38 (UniProt Q8NB14)
T2 sequence (whole entry): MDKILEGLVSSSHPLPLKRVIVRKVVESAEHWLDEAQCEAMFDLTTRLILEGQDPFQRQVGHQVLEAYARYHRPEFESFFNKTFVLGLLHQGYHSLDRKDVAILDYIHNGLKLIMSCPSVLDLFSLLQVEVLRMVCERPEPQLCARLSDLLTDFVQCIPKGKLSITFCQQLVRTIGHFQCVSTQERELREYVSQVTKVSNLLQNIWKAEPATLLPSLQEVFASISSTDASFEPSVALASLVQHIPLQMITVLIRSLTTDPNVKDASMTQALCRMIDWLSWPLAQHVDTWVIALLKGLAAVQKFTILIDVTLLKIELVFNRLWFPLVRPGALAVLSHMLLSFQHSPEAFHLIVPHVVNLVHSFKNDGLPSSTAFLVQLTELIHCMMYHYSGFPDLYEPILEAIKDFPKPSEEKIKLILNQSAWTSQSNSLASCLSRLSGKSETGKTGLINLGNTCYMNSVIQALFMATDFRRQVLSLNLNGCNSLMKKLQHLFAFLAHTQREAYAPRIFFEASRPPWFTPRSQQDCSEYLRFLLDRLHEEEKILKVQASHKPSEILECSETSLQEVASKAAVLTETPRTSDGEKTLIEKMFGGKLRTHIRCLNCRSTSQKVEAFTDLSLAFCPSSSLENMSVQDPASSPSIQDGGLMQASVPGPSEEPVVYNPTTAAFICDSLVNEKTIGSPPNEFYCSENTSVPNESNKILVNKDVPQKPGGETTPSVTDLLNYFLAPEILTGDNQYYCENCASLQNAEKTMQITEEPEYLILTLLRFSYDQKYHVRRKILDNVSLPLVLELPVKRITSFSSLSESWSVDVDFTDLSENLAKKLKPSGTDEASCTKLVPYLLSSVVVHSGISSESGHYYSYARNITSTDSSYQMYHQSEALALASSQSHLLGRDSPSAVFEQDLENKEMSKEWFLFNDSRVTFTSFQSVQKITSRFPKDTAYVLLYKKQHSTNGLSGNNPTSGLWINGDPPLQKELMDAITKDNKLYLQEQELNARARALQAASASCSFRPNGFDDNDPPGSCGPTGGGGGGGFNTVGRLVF
Outline: as §1

[4] = biological target: T3, USP39 (UniProt Q53GS9)
T3 sequence (whole entry): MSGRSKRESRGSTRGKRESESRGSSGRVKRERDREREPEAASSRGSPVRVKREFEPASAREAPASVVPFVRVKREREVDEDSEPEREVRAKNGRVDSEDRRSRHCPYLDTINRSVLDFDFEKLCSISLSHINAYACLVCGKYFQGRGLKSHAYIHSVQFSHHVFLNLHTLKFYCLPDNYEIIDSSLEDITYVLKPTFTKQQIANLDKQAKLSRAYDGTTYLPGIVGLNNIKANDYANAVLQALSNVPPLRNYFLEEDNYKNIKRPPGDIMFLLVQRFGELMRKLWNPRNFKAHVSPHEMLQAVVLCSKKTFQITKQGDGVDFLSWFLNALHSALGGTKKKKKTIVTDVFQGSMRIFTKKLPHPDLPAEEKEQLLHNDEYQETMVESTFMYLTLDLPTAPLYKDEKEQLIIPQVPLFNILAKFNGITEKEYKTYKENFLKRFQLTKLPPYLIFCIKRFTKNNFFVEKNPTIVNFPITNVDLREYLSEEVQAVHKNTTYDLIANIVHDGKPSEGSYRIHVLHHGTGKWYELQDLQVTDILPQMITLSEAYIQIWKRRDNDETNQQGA
Outline: as §1

[5] = biological target: T4, USP4 (UniProt Q13107)
T4 sequence (whole entry): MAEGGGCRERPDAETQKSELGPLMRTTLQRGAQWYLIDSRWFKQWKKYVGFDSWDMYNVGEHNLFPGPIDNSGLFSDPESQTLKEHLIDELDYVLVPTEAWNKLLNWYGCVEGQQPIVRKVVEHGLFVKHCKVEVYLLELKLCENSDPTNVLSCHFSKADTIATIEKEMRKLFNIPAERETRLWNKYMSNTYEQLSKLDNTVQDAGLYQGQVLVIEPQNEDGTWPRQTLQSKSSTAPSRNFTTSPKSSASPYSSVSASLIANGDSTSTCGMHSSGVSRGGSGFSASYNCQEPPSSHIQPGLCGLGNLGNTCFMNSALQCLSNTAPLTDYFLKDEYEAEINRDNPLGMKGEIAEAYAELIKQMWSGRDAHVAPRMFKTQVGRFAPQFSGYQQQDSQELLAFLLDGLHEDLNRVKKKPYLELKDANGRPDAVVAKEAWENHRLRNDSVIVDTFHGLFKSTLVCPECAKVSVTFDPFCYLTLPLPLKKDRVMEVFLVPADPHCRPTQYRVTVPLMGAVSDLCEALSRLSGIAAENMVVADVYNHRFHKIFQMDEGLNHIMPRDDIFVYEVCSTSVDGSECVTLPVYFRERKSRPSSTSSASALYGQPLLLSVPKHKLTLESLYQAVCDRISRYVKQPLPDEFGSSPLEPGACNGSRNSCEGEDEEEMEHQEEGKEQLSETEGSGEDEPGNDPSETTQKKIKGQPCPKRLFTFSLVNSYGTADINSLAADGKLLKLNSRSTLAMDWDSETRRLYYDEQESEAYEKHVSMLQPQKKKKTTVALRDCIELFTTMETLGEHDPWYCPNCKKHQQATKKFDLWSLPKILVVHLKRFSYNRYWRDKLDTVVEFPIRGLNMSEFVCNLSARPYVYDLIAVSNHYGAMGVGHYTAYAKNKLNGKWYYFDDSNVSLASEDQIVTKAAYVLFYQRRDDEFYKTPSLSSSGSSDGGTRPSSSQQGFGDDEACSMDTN
Outline: as §1

Measured: log2 ratio of Biotin-Ahx-Ub-VS probe labelling

O=C(CCl)Nc1cc(Cl)ccc1-n1cncn1
inactive: [1] -0.448 | [2] -0.325 | [3] -0.932 | [4] 0.142 | [5] -0.712
